Experimental data: PubChem BioAssay (EPA / NIEHS)
Activity calls are given as the source filed them. How the source made its calls: active means hit-call score of the fitted dose curve at least 0.9, where 1 is the maximum; inactive means score below 0.9.

Columns and labels:
Conditions in all cases: mRNA level, 48 h; actives raise or lower the signal
[1] = read-out: Insulin Like Growth Factor 1 (IGF1), IGF1 (gene 3479); test: LTEA_HepaRG_IGF1: Life Technologies and Expression Analysis (LTEA) Assay for Insulin Like Growth Factor 1 (IGF1) using HepaRG (AID 2283506)
Outline: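 Differentiated human HepaRG cells were dosed for 48 h in serum-free induction medium with 0.5% DMSO, eight half-log concentrations up to 100 uM, in duplicate. IGF1 mRNA was quantified by qRT-PCR normalized to ACTB, GAPDH, POLR2A; bidirectional fitting versus DMSO.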

[2] = read-out: Intercellular Adhesion Molecule 1 (ICAM1), ICAM1 (gene 3383); test: LTEA_HepaRG_ICAM1: Life Technologies and Expression Analysis (LTEA) Assay for Intercellular Adhesion Molecule 1 (ICAM1) using HepaRG (AID 2283507)
Outline: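 Using the human liver line HepaRG, compounds are tested in duplicate over 48 h at concentrations up to 100 uM. Expression is determined by TaqMan qRT-PCR, normalized to endogenous controls, and analysed relative to 0.5% DMSO vehicle.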

[3] = read-out: Insulin-like growth factor-binding protein 1 (IGFBP1), IGFBP1 (gene 3484); test: LTEA_HepaRG_IGFBP1: Life Technologies and Expression Analysis (LTEA) Assay for Insulin-like growth factor-binding protein 1 (IGFBP1) using HepaRG (AID 2283508)
Outline: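 HepaRG, 48 h, 8 conc. (max 100 uM, half-log), duplicates, 0.5% DMSO. Readout: TaqMan qRT-PCR, ACTB/GAPDH/POLR2A normalisation. Fit: bidirectional vs DMSO.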

[4] = read-out: Interleukin 6 (IL6), IL6 (gene 3569); test: LTEA_HepaRG_IL6: Life Technologies and Expression Analysis (LTEA) Assay for Interleukin 6 (IL6) using HepaRG (AID 2283509)
Outline: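 Differentiated human HepaRG cells, plated 48 h then switched to serum-free induction medium, were exposed in duplicate for 48 h to eight half-log concentrations up to 100 uM in 0.5% DMSO. IL6 mRNA measured by qRT-PCR, normalized to ACTB/GAPDH/POLR2A.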

[5] = read-out: Interleukin 6 Receptor (IL6R), IL6R (gene 3570); test: LTEA_HepaRG_IL6R: Life Technologies and Expression Analysis (LTEA) Assay for Interleukin 6 Receptor (IL6R) using HepaRG (AID 2283510)
Outline: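 Differentiated human HepaRG cells, plated 48 h then switched to serum-free induction medium, were dosed in duplicate for 48 h at eight half-log concentrations up to 100 uM in 0.5% DMSO. IL6R mRNA quantified by qRT-PCR, normalized to ACTB/GAPDH/POLR2A; bidirectional fit versus DMSO.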

[6] = read-out: Keratin 19 (KRT19), KRT19 (gene 3880); test: LTEA_HepaRG_KRT19: Life Technologies and Expression Analysis (LTEA) Assay for Keratin 19 (KRT19) using HepaRG (AID 2283512)
Outline: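 Readout is qRT-PCR of KRT19 mRNA, normalized to ACTB, GAPDH and POLR2A, from HepaRG cells treated 48 h with eight-point half-log dilutions topping at 100 uM. Activity in either direction is scored relative to 0.5% DMSO vehicle.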

[7] = read-out: JUN Transcription Factor, JUN (gene 3725); test: LTEA_HepaRG_JUN: Life Technologies and Expression Analysis (LTEA) Assay for JUN Transcription Factor using HepaRG (AID 2283513)
Outline: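 Differentiated HepaRG cells were exposed to chemicals for 48 h in serum-free induction medium, 8 concentrations from 100 uM in half-log steps, 0.5% DMSO vehicle, in duplicate. JUN mRNA was quantified by TaqMan qRT-PCR, normalized to ACTB, GAPDH, POLR2A.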

[8] = read-out: Lipase C (LIPC), LIPC (gene 3990); test: LTEA_HepaRG_LIPC: Life Technologies and Expression Analysis (LTEA) Assay for Lipase C (LIPC) using HepaRG (AID 2283514)
Outline: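 Differentiated human HepaRG cells in serum-free induction medium were exposed in duplicate for 48 h to eight concentrations (top 100 uM, half-log steps, 0.5% DMSO). LIPC mRNA was quantified by TaqMan qRT-PCR, normalized to ACTB, GAPDH and POLR2A, with bidirectional fitting versus DMSO.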

[9] = read-out: Lipoprotein lipase (LPL), LPL (gene 4023); test: LTEA_HepaRG_LPL: Life Technologies and Expression Analysis (LTEA) Assay for Lipoprotein lipase (LPL) using HepaRG (AID 2283515)
Outline: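 Differentiated human HepaRG cells in serum-free induction medium were exposed in duplicate for 48 h to eight half-log concentrations (top 100 uM) in 0.5% DMSO. LPL mRNA was quantified by TaqMan qRT-PCR, normalized to ACTB, GAPDH and POLR2A.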

[10] = read-out: MicroRNA 122 (MIR122), gene 406906; test: LTEA_HepaRG_MIR122: Life Technologies and Expression Analysis (LTEA) Assay for MicroRNA 122 (MIR122) using HepaRG (AID 2283516); further: the transcript read is the microRNA miR-122
Outline: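 Differentiated human HepaRG cells were exposed 48 h in serum-free induction medium to eight half-log concentrations (top 100 uM, 0.5% DMSO). Transcript level was measured by TaqMan qRT-PCR, normalized to ACTB, GAPDH and POLR2A, and fitted bidirectionally versus DMSO.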

[11] = read-out: matrix metalloproteinase-10 (MMP10), MMP10 (gene 4319); test: LTEA_HepaRG_MMP10: Life Technologies and Expression Analysis (LTEA) Assay for matrix metalloproteinase-10 (MMP10) using HepaRG (AID 2283517)
Outline: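 HepaRG, collagen I, ~100,000 cells/well; serum-free induction medium; 48 h exposure, duplicate, 8-pt half-log to 100 uM, 0.5% DMSO. Readout: TaqMan qRT-PCR, normalized to ACTB/GAPDH/POLR2A; bidirectional fit vs DMSO.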

[12] = read-out: MYC, MYC (gene 4609); test: LTEA_HepaRG_MYC: Life Technologies and Expression Analysis (LTEA) Assay for MYC using HepaRG (AID 2283518)
Outline: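 Expression changes were scored by TaqMan qRT-PCR with ACTB, GAPDH and POLR2A normalization. Cultures in serum-free induction medium received duplicate 8-point concentration series, highest 100 uM, for 48 h; DMSO (0.5%) served as baseline.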

[13] = read-out: matrix metalloproteinase-3 (MMP3), MMP3 (gene 4314); test: LTEA_HepaRG_MMP3: Life Technologies and Expression Analysis (LTEA) Assay for matrix metalloproteinase-3 (MMP3) using HepaRG (AID 2283519)
Outline: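 Differentiated human HepaRG cells, plated 48 h on collagen I, were exposed in duplicate for 48 h in serum-free induction medium to eight half-log concentrations up to 100 uM in 0.5% DMSO. MMP3 mRNA was quantified by TaqMan qRT-PCR, normalised to ACTB, GAPDH and POLR2A.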

[14] = read-out: Paternally Expressed 10 (PEG10), PEG10 (gene 23089); test: LTEA_HepaRG_PEG10: Life Technologies and Expression Analysis (LTEA) Assay for Paternally Expressed 10 (PEG10) using HepaRG (AID 2283520)
Outline: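 Differentiated HepaRG cells, plated 48 h then switched to serum-free induction medium, were exposed in duplicate for 48 h to eight half-log concentrations topping at 100 uM in 0.5% DMSO. PEG10 mRNA was quantified by TaqMan qRT-PCR, normalised to ACTB, GAPDH and POLR2A.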

[15] = read-out: Nuclear factor NF-kappa-B p105 subunit (Homo sapiens) (UniProt P19838); test: LTEA_HepaRG_NFKB1: Life Technologies and Expression Analysis (LTEA) Assay for Nuclear Factor Kappa B Subunit 1 (NFKB1) using HepaRG (AID 2283521);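 further: TaqMan qRT-PCR transcript normalised to ACTB GAPDH and POLR2A housekeeping genes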
Outline: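 HepaRG, 48 h exposure; 8-pt half-log series from 100 uM in 0.5% DMSO; duplicates. Readout: NFKB1 mRNA by qRT-PCR (Fluidigm arrays), housekeeping-normalized. Gain/loss fit vs DMSO baseline.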

[16] = read-out: Protein phosphatase 2A (PPP2R4), PTPA (gene 5524); test: LTEA_HepaRG_PPP2R4: Life Technologies and Expression Analysis (LTEA) Assay for Protein phosphatase 2A (PPP2R4) using HepaRG (AID 2283522)
Outline: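 Differentiated HepaRG cells in serum-free induction medium were exposed in duplicate for 48 h to eight concentrations, top 100 uM with half-log dilutions, in 0.5% DMSO. PPP2R4 mRNA was quantified by TaqMan qRT-PCR, normalized to ACTB, GAPDH and POLR2A.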

[17] = read-out: Phosphatase and tensin (PTEN), PTEN (gene 5728); test: LTEA_HepaRG_PTEN: Life Technologies and Expression Analysis (LTEA) Assay for Phosphatase and tensin (PTEN) using HepaRG (AID 2283523)
Outline: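 Differentiated human HepaRG cells, plated 48 h then switched to serum-free induction medium, were exposed in duplicate for 48 h to eight half-log concentrations up to 100 uM in 0.5% DMSO. PTEN mRNA measured by TaqMan qRT-PCR, normalized to ACTB/GAPDH/POLR2A, bidirectional fit versus DMSO.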

[18] = read-out: solute carrier (SLC22A1), SLC22A1 (gene 6580); test: LTEA_HepaRG_SLC22A1: Life Technologies and Expression Analysis (LTEA) Assay for solute carrier (SLC22A1) using HepaRG (AID 2283524)
Outline: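 Human HepaRG cells were plated 48 h, switched to serum-free induction medium, then exposed in duplicate for 48 h to 8-point half-log series from 100 uM in 0.5% DMSO. SLC22A1 mRNA measured by qRT-PCR, normalized to ACTB/GAPDH/POLR2A, fitted bidirectionally versus DMSO.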

[19] = read-out: Pyruvate Dehydrogenase Kinase 4 (PDK4), PDK4 (gene 5166); test: LTEA_HepaRG_PDK4: Life Technologies and Expression Analysis (LTEA) Assay for Pyruvate Dehydrogenase Kinase 4 (PDK4) using HepaRG (AID 2283525)
Outline: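 Differentiated human HepaRG cells, pre-cultured 48 h, were exposed in duplicate for 48 h in serum-free induction medium to eight half-log concentrations up to 100 uM in 0.5% DMSO. PDK4 mRNA was quantified by qRT-PCR, normalized to ACTB, GAPDH and POLR2A, bidirectional fitting versus DMSO.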

[20] = read-out: Potassium channel subfamily K member 1 (KCNK1), KCNK1 (gene 3775); test: LTEA_HepaRG_KCNK1: Life Technologies and Expression Analysis (LTEA) Assay for Potassium channel subfamily K member 1 (KCNK1) using HepaRG (AID 2283511)
Outline: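 Differentiated human HepaRG cells in serum-free induction medium were exposed in duplicate for 48 h to 8 half-log concentrations up to 100 uM in 0.5% DMSO. KCNK1 mRNA was measured by TaqMan qRT-PCR, normalized to ACTB, GAPDH and POLR2A, and fitted bidirectionally versus DMSO.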

Measured: outcome

Chain of Nuclear factor NF-kappa-B p105 subunit (Homo sapiens) (P19838 whole entry, looked up): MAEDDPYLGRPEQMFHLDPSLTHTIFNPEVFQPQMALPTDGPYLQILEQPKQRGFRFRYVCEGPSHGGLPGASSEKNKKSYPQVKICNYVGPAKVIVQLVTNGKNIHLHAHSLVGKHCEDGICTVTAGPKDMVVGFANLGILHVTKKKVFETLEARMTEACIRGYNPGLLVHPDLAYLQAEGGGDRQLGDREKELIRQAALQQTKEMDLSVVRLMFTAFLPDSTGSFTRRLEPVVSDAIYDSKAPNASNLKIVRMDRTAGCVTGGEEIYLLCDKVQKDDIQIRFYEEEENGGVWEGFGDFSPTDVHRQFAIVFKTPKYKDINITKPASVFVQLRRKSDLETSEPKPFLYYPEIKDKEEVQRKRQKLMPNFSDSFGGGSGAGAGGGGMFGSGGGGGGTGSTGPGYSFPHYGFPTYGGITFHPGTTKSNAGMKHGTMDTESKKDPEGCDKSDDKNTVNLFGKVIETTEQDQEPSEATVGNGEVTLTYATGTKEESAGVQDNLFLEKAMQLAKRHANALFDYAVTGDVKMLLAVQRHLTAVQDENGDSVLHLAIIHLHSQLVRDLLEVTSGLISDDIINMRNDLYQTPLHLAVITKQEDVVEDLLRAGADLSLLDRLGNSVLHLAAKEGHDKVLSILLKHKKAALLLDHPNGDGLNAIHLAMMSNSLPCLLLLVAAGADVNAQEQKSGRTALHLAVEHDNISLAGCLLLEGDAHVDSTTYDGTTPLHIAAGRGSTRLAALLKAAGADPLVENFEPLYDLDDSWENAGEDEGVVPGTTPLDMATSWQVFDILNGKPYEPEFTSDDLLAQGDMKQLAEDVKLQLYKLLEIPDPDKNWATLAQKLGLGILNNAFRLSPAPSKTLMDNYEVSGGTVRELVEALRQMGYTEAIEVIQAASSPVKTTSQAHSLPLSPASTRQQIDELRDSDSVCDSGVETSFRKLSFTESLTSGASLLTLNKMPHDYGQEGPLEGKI

Cc1cccc([N+](=O)[O-])c1C
not listed: [20]
inactive: all other assays above

C=CCOC(=O)c1ccccc1C(=O)OCC=C
not listed: [13]
inactive: all other assays above

Cc1ccc(C)c(C)c1
not listed: [20]
inactive: all other assays above
